# Measured values from ChEMBL document CHEMBL3988442, “University of Dundee, Small-Polar-MMV Screening Library” (2021).
# Among all 38,000 compounds or so, about 1,200 (3.2%) showed an effect of 50% or more. The median lay at about -58%. This excerpt belongs to a sample that is enriched for strong results.
# Tested on: Plasmodium falciparum
# Assay: Calibr Malaria Delayed Death Assay SOP
# Type: functional, organism-based
# Parameters: scale not given: in the data most compounds retested in dose-response had high values
# Conditions: concentration 4.99e-06 (unit not given; other assays of the set use mol/L)
row,SMILES,Percent Effect
1,Cc1cccc(C)c1OC1CN(C(=O)C2CCN(C(=O)N(C)C)CC2)C1,-10.34%
2,Cc1cc(C(=O)N2CCC3(C2)CN(c2ccsc2)C(=O)CN3C)[nH]n1.O=C(O)C(F)(F)F (centres undefined),-16.33%
3,CN1Cc2cc(F)ccc2N(CC(O)C(F)(F)F)CCC1=O (centres undefined),13.79%
4,NC(=O)C1Cn2ccnc2C2(CCN(C(=O)c3ccncc3)CC2)O1 (centres undefined),-59.21%
5,O=C(O)C(F)(F)F.O=C(O)C(F)(F)F.c1cc2c(cc1CN1CC[C@H]3CO[C@H](CN4CCCC4)[C@H]3C1)OCO2,77.9%
6,O=C(c1scc2c1OCCO2)N1CCOC(CCc2ccccc2)C1 (centres undefined),88.31%
7,CC(C)CN1C[C@H]2N(c3ncccn3)CCC[C@@]2(C(=O)NCC2CC2)C1,-72.47%
8,Cc1cccc(CN2CCn3c(C(=O)N(C)C)cnc3C2)c1,-123.8%
9,O=C(NCc1cc(=O)n2c(n1)CN(CC1CC1)CCC2)c1ccsc1.O=C(O)C(F)(F)F,-77.99%
10,COCC(=O)NC1CC2(CCN(CCN(C)C)CC2)c2ccccc21 (centres undefined),-44.07%
11,CCc1[nH]c2c(CNc3cc(C)nc(NC)n3)cc(C)cc2c1C,84.97%
12,CN1CCN(C(=O)c2cc3sccc3n2Cc2ccccc2F)CC1,29.89%
13,CC(=O)N1C[C@H](NS(=O)(=O)c2cccc(Cl)c2)[C@@H](C(C)C)C1,-122%
14,CCn1ncnc1C(C)Nc1cc(C)c2ccc(SC)cc2n1 (centres undefined),-98.68%
15,CC(COc1ccccc1)NCc1cn2ccccc2n1 (centres undefined),-27.04%
16,Cn1ccnc1CCC1CCCCN1Cc1nccn1C (centres undefined),23.43%
17,FC(F)(F)c1ccnc(N2C[C@H]3CCN(c4cccnc4)C[C@H]3C2)n1.O=C(O)C(F)(F)F,-4.152%
18,COc1cccc(CN2CCCC2Cn2nc(C)nc2C)c1 (centres undefined),-44.63%
19,COc1cccc([C@@H]2CCN(Cc3ccc4ccccc4n3)C[C@H]2O)c1,-19.61%
20,COc1cccc2c1ccn2CCC(=O)Nc1c2c(nn1C)CSC2,27.59%
21,CC(C)Cn1ncc(C(=O)NS(=O)(=O)C2CCCC2)c1C1CC1,-142.6%
22,COc1ccccc1CC(C)N(C)CCS(C)(=O)=O (centres undefined),-4.563%

row,SMILES,Percent Effect
1,Cc1cc(C)n(-c2cncc(NCCC(=O)NC(C)C)n2)n1,-25.6%
2,Cc1cccnc1[C@H](C)NC(=O)c1cccc(CC2CCNCC2)c1,7.759%
3,COc1ccc(-n2cccn2)c(CN2CCOCC(CN(C)C)C2)c1 (centres undefined),78.01%
4,Cc1nc(C)n(CC2CCCN(Cc3noc(C)n3)C2)n1 (centres undefined),-83.37%
5,CC(C)CN1CCC2(CC1)CC(NS(C)(=O)=O)c1ccccc1O2.O=C(O)C(F)(F)F (centres undefined),-52.98%
6,CCOCC1CN(CC2CC2)Cc2nn(C)cc21.O=C(O)C(F)(F)F (centres undefined),-95.19%
7,CCNC(=O)c1ccnc(CC2COc3c(cccc3OC)C2)c1 (centres undefined),-85.49%
8,CCN(CC)C(=O)c1nnsc1-c1ccc(C)cc1,-12.06%
9,CN(C)C(=O)CN1CCc2ncnc(C3CC3)c2CC1,-29.69%
10,CCOC(=O)CC1(Nc2nc(C)nc3c2cnn3C)CCCCC1,-28.38%
11,Fc1ccc(CN2CCC3(CCN(Cc4nccs4)CC3)C2)cc1.O=C(O)C(F)(F)F.O=C(O)C(F)(F)F,56.57%
12,Cc1nc(CN2CC[C@@H](OCC3CC3)[C@@H]2Cc2cccnc2)cs1.O=C(O)C(F)(F)F.O=C(O)C(F)(F)F,6.851%
13,CCC(C)N(Cc1c[nH]c(C)n1)Cc1ccccc1Cl (centres undefined),47.84%
14,CCN1CC2(CCC1=O)CCN(Cc1cccc(C#N)c1)CC2,-206%
15,O=C(C1CCOC1)N1CCN(Cc2cccnc2)c2ncccc2C1 (centres undefined),-57.83%
16,CN(C)c1nc(N)nc(CN2CCCC(c3ccccc3)CC2)n1 (centres undefined),53.37%
17,CN(CC1CC1)C(=O)CN(Cc1cccc(O)c1)C1CCC(O)CC1 (centres undefined),-102.5%
18,Cc1cc(Cl)ccc1C(=O)N1C[C@H](C2CC2)[C@@H](N)C1,60.81%
19,CC(C)n1cc(N2CC(C(=O)N3CCN(C)CC3)CC2=O)cn1 (centres undefined),-61.38%
20,CNS(=O)(=O)c1cccc(C(C)NCc2cccc(C)c2C)c1 (centres undefined),68.88%
21,CCOc1ccc(CNC(=O)N2CCCC(CO)C2)cc1F (centres undefined),-13.27%
22,CN1CCN(C(CNC(=O)c2ccc(Cl)cc2F)c2cccs2)CC1 (centres undefined),51.8%

row,SMILES,Percent Effect
1,NC(=O)C1CCN(c2ncccc2C(=O)N2CCc3ccccc32)C1 (centres undefined),-5.535%
2,CS(=O)(=O)N1CCC2(CCN(Cc3nccs3)CC2)CC1.O=C(O)C(F)(F)F,-92.74%
3,COc1ccc(CN2C[C@@H]3OCCN(C)[C@@H]3C2)cc1.O=C(O)C(F)(F)F,-49.2%
4,Cc1ccc(CN2CCc3ncnc(OC(C)C)c3CC2)s1.O=C(O)C(F)(F)F,-2.65%
5,Cc1c(C(=O)NCC2CCN(C)C2)n(C)c2c(C)cccc12 (centres undefined),8.044%
6,CN(Cc1ccncc1)Cc1nccn1Cc1ccccc1,-44.2%
7,COCCN(C)C(=O)Cn1cccc(OC)c1=O,-122.8%
8,OCCN1CCC(F)(F)C2(CCN(c3cccnc3)C2)C1 (centres undefined),-53.32%
9,Clc1ccc(C2(NCc3noc(C4CC4)n3)CCC2)cc1,11.94%
10,O=C1N(Cc2ccc(F)c(F)c2)CCCC1(O)CNCc1ncc[nH]1 (centres undefined),-127.8%
11,CCCc1ccc(CN2CCC3(CC2)CNC(=O)C3)o1,20.41%
12,Cc1cc(N2CCC(NCCOc3ccccc3)CC2)nc(C)n1,74.5%
13,CN(Cc1ccc(C#N)cc1)CC1CCS(=O)(=O)C1 (centres undefined),-39.39%
14,COc1cc(-c2cc(NC3CCCC3)nc3[nH]ccc23)nc(N)n1,62.87%
15,COCc1nc(CNC(=O)C(C)n2ccnc2C(C)C)no1 (centres undefined),-17.51%
16,Cc1cnn(CCNCC(O)c2ccc3c(c2)OCCO3)c1 (centres undefined),-44.13%
17,O=C(C(CNCc1cccc(O)c1)c1ccccc1)N1CCOCC1 (centres undefined),-54.71%
18,Cc1n[nH]c(SCCNC2CCN(c3nc4ccccc4s3)CC2)n1,-208.3%
19,Cc1nc(O)cc(CN2CC=C(c3cnn(C(C)(C)C)c3)CC2)n1,-65.29%
20,CCc1ncc2c(n1)CN(CC(=O)Nc1ccc(Cl)cn1)CC2,58.18%
